Screening results as filed in PubChem BioAssay.
An excerpt weighted towards active compounds, which were near 19% of everything screened.
DT40 TDP1 CPT: growth inhibition of DT40 Tdp1-/-;hTDP1 cells with camptothecin (screen for TDP1 inhibitors); chicken DT40 Tdp1-/-;hTDP1 cells + 20 nM CPT, ATP luminescence, 48 h; Potency, µM (titrated, usually from 46.2 µM), for inactives: at the top dose activity change, negative = growth inhibition, most hits filed as inhibitors; 12% of 420,000 active; AID 686979; also: potency is read from the fitted curve at half-maximal effect; nearly all actives have a fitted effect of over 55% in size
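Chicken DT40 Tdp1-/- cells complemented with human TDP1, 400 cells/well, exposed to compounds plus 20 nM camptothecin for at least 48 h at 37 C; viability read as ATP content by CellTiter-Glo luminescence.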
IL-1B inflam inh: inhibitors of inflammasome signaling (IL-1 beta secretion). THP-1 LPS/ATP IL-1B secretion, AlphaLISA, 16 h; active compounds read low. activity change, % at 57.5 µM. 4.7% of 360,000 active. AID 743279; in the data active = activity change below about -50%; inconclusive = mostly about -30% to -49%
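THP-1 cells pretreated 1 hr with compounds (up to 57.5 uM final), then stimulated with LPS (250 ng/mL final) plus ATP (1.25 mM final); secreted IL-1B measured by AlphaLISA after 16 hr, decreased signal indicating inhibition.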
HT1080NT lethal: kills 2HG-producing HT-1080-NT fibrosarcoma cells. 1.6% of 360,000 active. Potency, µM (doses to about 46.1 µM), for the others: at the highest dose activity, negative = less viability, most hits filed as cytotoxic. HT-1080-NT fibrosarcoma viability, CellTiter-Glo ATP luminescence, 48 h. AID 686970;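 also: NT is the 2HG producing partner of a matched IDH1 knockdown line; potency is read from the fitted curve at half-maximal effect; 0% = DMSO-treated cells and -100% = media-only wells without cells; nearly all actives have a fitted effect of over 55% in size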
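HT-1080-NT; 750 cells/well; 5% FBS RPMI; 48 h compound, 37 degrees C; CellTiter-Glo luminescence; curve fitting and curve-class assignment.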
DT40 TDP1 no CPT: qHTS for Inhibitors of human tyrosyl-DNA phosphodiesterase 1 (TDP1): qHTS in cells in absence of CPT; 15% of 420,000 active; DT40 Tdp1-/- hTDP1 cells, no CPT, ATP luminescence, 48 h; Potency, µM (series often up to 46.2 µM), for the others: at the highest dose activity change, negative = growth inhibition, most hits filed as inhibitors; also: potency is read from the fitted curve at half-maximal effect; nearly all actives have a fitted effect of over 55% in size
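Cells were dispensed at 400 per well, compounds added by pin tool, plates incubated ≥48 hr at 37 °C, then CellTiter-Glo added for 30 min at room temperature before luminescence reading. Line: DT40 Tdp1-/- complemented with hTDP1; camptothecin omitted.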
HT1080 IDH1KD tx: kills HT-1080 cells with IDH1 knockdown. HT-1080 IDH1 knockdown viability, ATP luminescence, 48 h. Potency, µM (doses to about 46.1 µM), for the others: at the top dose activity, negative = toxicity, actives largely listed as cytotoxic. 2% of 360,000 active. AID 686971;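 also: potency is read from the fitted curve at half-maximal effect; 0% = DMSO wells and -100% = cell-free medium wells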
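IDH1KD HT-1080 cells, 750/well, RPMI + 5% FBS; compound pinned after 2 h settling; 48 h, 37 °C; CellTiter-Glo luminescence; % activity normalised to DMSO and no-cell wells; curves fitted, classed by r2 and efficacy.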
* marks the source's active call; other numbers are inactive results; u = inconclusive; x = no result shown; ! = a repeat was not active; [ ] = remark or other dose. Unless noted, calls follow the shape of the dose curve; as a rule, active = well fitted curve in the direction sought with a large enough effect; inconclusive = small, poorly fitted or top-dose-only effect, or another doubt; inactive = no such curve, though single readings can be large; an effect the other way counts as inactive or inconclusive. Unless noted, % is scaled to controls: 0 for no effect and ±100 for the full control effect.

SMILES	DT40 TDP1 CPT	IL-1B inflam inh	HT1080NT lethal	DT40 TDP1 no CPT	HT1080 IDH1KD tx
O=C1C(=O)N(Cc2ccc(Cl)c(Cl)c2)c2ccccc21	2.7µM*	x	x	1.9µM*	x
CN(C)C(=O)c1ccc(NC(=O)COC(=O)/C=C/c2cccs2)cc1	5%	-11	-6%	7%	-3%
O=C(CSC1=NCCS1)N1CCN(c2ccc(Cl)cc2)CC1	u	-77*	-25%	u	u
CCSc1nnc(-c2ccc(Cl)cc2)c2ccccc12	u	-4	2%	u	2%
Cc1nn(C)cc1C(C)NC(=O)c1cc(COc2c(F)cccc2F)on1 (stereo unspecified)	-28%	-25	15%	9%	14%
Cc1noc(C)c1-c1nc(CSc2ccccc2)no1	-2%	4	20%	-7%	2%
Cc1ccc(N(CC(=O)NCC2CCCO2)C(=O)CCC(=O)Nc2cc(C)on2)cc1 (stereo unspecified)	2%	-3	18%	-15%	11%
COc1ccc(-n2c(NC(=O)c3ccco3)c(C#N)c3nc4ccccc4nc32)cc1	16µM*	4	-21%	23µM*	-13%
COc1cccc(C2SCC(=O)N2c2ccc(Br)cc2)c1OC (stereo unspecified)	23µM*	-18	-2%	u	-2%
Cc1nc(-c2ccc(Cl)cc2)sc1CCNC(=O)Cc1ccc(F)cc1	16µM*	x	x	15µM*	x
Cc1nn(-c2ccc(N3CCCC3)nn2)c(C)c1CCC(=O)Nc1ccc(F)c(Cl)c1	18µM*	x	x	26µM*	x
CC(C)(C)c1ccc(C(=O)N2CCN(c3nc4ccccc4o3)CC2)cc1	9.2µM*	16	8%	6.5µM*	17%
Cn1c(=O)c2c(nc(CN3CCc4ccccc4C3)n2Cc2ccccc2)n(C)c1=O	23µM*	-17	-17%	15µM*	-24%
CCC1CCCCN1C(=O)COC(=O)CN(C)S(=O)(=O)c1ccc(NC(C)=O)cc1 (stereo unspecified)	-22%	6	-9%	-13%	0%
CCNC(=S)N(CCc1c(C)[nH]c2ccccc12)Cc1cccnc1	u	22	0%	u	1%
O=[N+]([O-])c1ccccc1/C=C/c1ccc2ccccc2n1	-40%	-79*	u	u	-21%
Cc1ccc(-n2c(O)c(C=NC3CCS(=O)(=O)C3)c3ccccc3c2=O)c(C)c1 (stereo unspecified)	21µM*	x	-13%	u	-6%
CCN(CC)C(C)C(=O)NCC1(c2ccccc2)CCOCC1 (stereo unspecified)	9%	15	11%	-1%	0%
CCOC(=O)c1ccccc1NC(=O)Cn1c(=O)n(-c2cccc(C)c2)c(=O)c2c1c1cc(C)ccc1n2C	7%	x	x	5%	x
CCN(CC)c1ccc2c(c1)oc(=O)c1c(Cl)cc(=O)oc12	2.6µM*	-126*	u	5.2µM*	2.6µM*
Cc1nc2cc(-c3ccccc3)nn2c(C)c1CCC(=O)NC(C)c1ccc2c(c1)OCCO2 (stereo unspecified)	u	9	-6%	18µM*	-2%
COc1cc(/C=N/NC(=O)c2nnn(-c3nonc3N)c2C(C)C)ccc1OCc1ccc(F)cc1	u	u	u	21µM*	12µM*
Cc1cccc(N(C(=O)c2snc(C(N)=O)c2N)C(C(=O)NC2CCCC2)c2ccc(C)o2)c1 (stereo unspecified)	18µM*	-18	u	15µM*	-27%
CC(=O)c1ccc(N2CCN(C(=O)C3CCN(S(=O)(=O)c4ccc(Br)s4)CC3)CC2)cc1	u	x	x	16µM*	x
CCOC(=O)C1CSC2(CCC(c3ccccc3)CC2)N1 (stereo unspecified)	21%	14	13%	3%	6%
SMILES	DT40 TDP1 CPT	IL-1B inflam inh	HT1080NT lethal	DT40 TDP1 no CPT	HT1080 IDH1KD tx
Cc1nc2cc(-c3ccccc3)[nH]n2c(=O)c1C	u	2	6%	u	9%
Cc1csc(C(C)N(C)C(=O)c2cc(NC(=O)C3CCC3)c3c(c2)nc(-c2ccncc2)n3C)n1 (stereo unspecified)	9%	x	x	6%	x
Clc1cccc(OCCCN2CCCC2)c1Cl	-25%	-13	0%	u	-13%
O=[N+]([O-])c1ccc(-c2cn3ccccc3n2)cc1	u	u	-2%	u	1%
COc1ccc(-c2nc3ccccc3o2)cc1NC(=O)C(C)Oc1ccc(Cl)cc1Cl (stereo unspecified)	u	x	x	23µM*	x
COc1ccc(/C=C/C(=O)O)cc1S(=O)(=O)NCc1cccnc1	12%	18	25%	24%	14%
O=C(Nc1c(C(=O)N2CCN(c3ccccc3F)CC2)oc2ccccc12)c1ccc(Br)o1	18µM*	x	x	u	x
Cc1ccc2c(=O)cc(C(=O)Nc3ccc(S(=O)(=O)Nc4onc(C)c4C)cc3)oc2c1C	-4%	x	x	-9%	x
C=C(C)C1CC=C(C)/C(=N/NC(=O)c2ccc(NC(=O)c3cccc(C)c3)cc2)C1 (stereo unspecified)	u	-21	12%	18µM*	15%
O=C(Nc1ccc(Cc2ccncc2)cc1)c1ccc([N+](=O)[O-])o1	u	-96*	3.7µM*	u	5.2µM*
CC(C)CC1C(=O)N(Cc2cn(Cc3ccco3)nn2)CCS(=O)(=O)N1Cc1ccc(-c2cccc(CO)c2)cc1 (stereo unspecified)	u	-10	-5%	16µM*	-7%
CC(C)(C)c1cc(Cc2ccccc2)[nH]n1	-24%	10	5%	-21%	11%
CCOc1ccc(C(=O)NCC(=O)NNC(=O)c2ccco2)cc1OCC	-2%	14	0%	-14%	-1%
Cn1cc(CNCc2cn(C)nc2-c2ccc(C3CCCCC3)cc2)cn1	u	-71*	u	18µM*	u
O=C(NCCN1CCOCC1)c1ccccc1N1C(=O)[C@@H]2Cc3c([nH]c4ccccc34)C(c3ccccc3)N2C1=O (stereo partly specified)	u	-6	2%	u	-13%
O=[N+]([O-])c1ccc(Oc2cccc3cccnc23)c([N+](=O)[O-])c1	5.2µM*	-29	u	6.5µM*	23µM*
OC(CON=C1c2ccccc2-c2ccccc21)CN1CCNCC1 (stereo unspecified)	12µM*	-88*	21µM*	7.3µM*	23µM*
COc1ccc(NC(=O)c2cc(C)no2)cc1Cl	-1%	4	-2%	-32%	-2%
COc1ccc(-n2c(C)cc(C(=O)Cn3nnc4ccccc4c3=O)c2C)cc1	21µM*	0	u	21µM*	u
O=c1nc(-c2ccccc2Cl)c2cc(F)ccc2[nH]1	-13%	1	-15%	u	-11%
CN(Cc1ccccc1)S(=O)(=O)c1ccc(NC(=S)NC(=O)C2CCCC2)cc1	5.2µM*	8	7.1µM*	4.6µM*	8.9µM*
N#Cc1cnn(-c2nc(SCc3ccccc3)nc3sc4c(c23)CCCC4)c1N	-20%	17	-25%	4%	-24%
CC1(C)C/C(=N\NC(=S)Nc2ccccc2F)c2cc(O)ccc2O1	u	-79*	u	4.1µM*	u
